14 molecules from PubChem BioAssay can be followed below.

Experiment [1] addresses Albumin (Bos taurus) (UniProt P02769). Briefly: compounds binding labelled BSA control protein – biochemical, small-molecule microarray, Alexa647 label, 635/667 nm fluorescence, artefact control for SMM control protein annotation, profiling panel (AID 1118).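 Note: score merges 667 nm emission intensity and signal-to-noise per printed compound spot.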 As to conditions: BSA-A647 binding, fluorescence 635 nm, higher = more signal.
Experiment [2] in a line: probe aXIP binding to arrayed compounds – biochemical, NeuroSMM set, 635/667 nm fluorescence, primary screen (AID 1119).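 Note: probe is the protein aXip251-270 applied at 1 µg/mL to compound-printed slides; binding of probe to printed compounds measured as 667 nm fluorescence plus signal to noise.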 As to conditions: small-molecule microarray, higher = more signal, called active from +8 up or from −8 down.
Experiment [3] is described as follows: probe aNOTCH3 binding on compound microarray – biochemical, small-molecule microarray, 635/667 nm fluorescence, primary screen (AID 1120).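 Note: probe is a biotin-tagged antibody raised against NOTCH3 rather than NOTCH3 protein; score merges spot fluorescence near 667 nm with spot signal to noise.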 To be noted: higher = more signal.
Experiment [4] can be described thus: probe aNOTCH2 binding on compound microarray – biochemical, small-molecule microarray, 635/667 nm fluorescence, primary screen (AID 1121).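 Note: score merges feature fluorescence read at 667 nm with its signal to noise.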 As to conditions: higher = more signal.
Experiment [5] has as its target Carbonic anhydrase 2 (Homo sapiens) (UniProt P00918). Kind of experiment: compounds binding carbonic anhydrase 2 – biochemical, small-molecule microarray, Alexa647-labelled CAII, profiling panel (AID 1122). As to conditions: CAII-A647 binding fluorescence, higher = more signal.
The nature of experiment [6]: COS7 lysate on small-molecule microarray, probe aHis, 635 nm (AID 1123).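 Note: z-score combines 667nm fluorescence intensity with signal-to-noise per printed compound spot.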 To be noted: COS7 cell lysate, fluorescence, higher = more signal.
The nature of experiment [7]: probe aLAP1 signal on lysate-treated microarray – cell lysate, small-molecule microarray, COS7 lysate, primary screen (AID 1124).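 Note: lysate comes from COS7 cells expressing LAP1 and is applied at 0.3 µg/mL; score merges spot fluorescence near 667 nm with signal-to-noise over triplicate slides.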 As to conditions: probe aLAP1, fluorescence, higher = more signal.
The subject of experiment [8] is Sam68 (KHDRBS1). Briefly: compounds binding KHDRBS1 protein – biochemical, small-molecule microarray, 635 nm fluorescence, primary screen (AID 1125).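 Note: score merges 667 nm channel intensity with signal to noise over triplicate slides.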 To be noted: higher = more signal.
The subject of experiment [9] is Chordin-like protein 2 (CHRDL2). Briefly: compounds binding chordin-like 2 – biochemical, small-molecule microarray, 635 nm fluorescence, primary screen (AID 1126).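 Note: printed compound slides probed with Chrdl2 protein at 4 µg/mL for 1 h at 4 C; score merges 667 nm emission intensity with signal to noise over three replicate slides.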 To be noted: fluorescence 635 nm, higher = more signal.
The target of experiment [10] is Concanavalin-A (Canavalia ensiformis) (UniProt P02866). Briefly: compounds binding concanavalin A lectin – biochemical, small-molecule microarray, Alexa647 label, 635 nm, artefact control for SMM control protein annotation, primary screen (AID 1127).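 Note: z combines 667 nm emission intensity with signal-to-noise across three replicate slides.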 As to conditions: ConA-A647 binding fluorescence, higher = more signal.

Structures are written as SMILES. Calls of active or inactive are those of the source.

Albumin (Bos taurus), sequence (P02769 whole entry, looked up): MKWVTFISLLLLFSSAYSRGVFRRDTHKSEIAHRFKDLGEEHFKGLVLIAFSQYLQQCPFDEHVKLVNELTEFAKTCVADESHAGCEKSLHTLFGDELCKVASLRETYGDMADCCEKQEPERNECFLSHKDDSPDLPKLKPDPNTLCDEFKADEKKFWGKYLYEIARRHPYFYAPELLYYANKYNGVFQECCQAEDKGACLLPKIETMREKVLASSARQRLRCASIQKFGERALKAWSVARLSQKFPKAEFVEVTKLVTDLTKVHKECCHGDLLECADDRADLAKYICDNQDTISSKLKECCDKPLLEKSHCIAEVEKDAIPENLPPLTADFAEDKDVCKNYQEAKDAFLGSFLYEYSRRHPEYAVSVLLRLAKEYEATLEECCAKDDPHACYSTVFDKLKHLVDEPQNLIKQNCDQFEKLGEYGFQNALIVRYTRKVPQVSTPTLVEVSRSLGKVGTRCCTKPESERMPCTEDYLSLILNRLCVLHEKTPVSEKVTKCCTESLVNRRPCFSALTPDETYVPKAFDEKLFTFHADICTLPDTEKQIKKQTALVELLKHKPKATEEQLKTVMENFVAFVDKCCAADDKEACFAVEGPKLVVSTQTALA
Concanavalin-A (Canavalia ensiformis), sequence (P02866 whole entry, looked up): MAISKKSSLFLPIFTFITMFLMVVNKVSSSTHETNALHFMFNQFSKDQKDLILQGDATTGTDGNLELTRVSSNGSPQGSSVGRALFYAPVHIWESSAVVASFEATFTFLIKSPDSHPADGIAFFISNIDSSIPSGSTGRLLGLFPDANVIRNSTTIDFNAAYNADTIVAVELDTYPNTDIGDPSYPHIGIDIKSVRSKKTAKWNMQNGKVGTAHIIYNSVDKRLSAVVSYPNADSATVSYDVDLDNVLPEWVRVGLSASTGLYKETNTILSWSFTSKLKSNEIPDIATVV

With `C=CCC(OC(C)=O)[C@@H]1[C@@H](N(Cc2cccc3ccccc23)C(=O)c2ccc(C)cc2)c2cc(OCCCO)ccc2N1C(=O)c1ccc2ccccc2n1` (stereo not given in full), the composite z-score in experiment [1] was found to be 0.526; in experiment [3], 0.366; in experiment [4], 0.0239; in experiment [5], 0.246; in [6], 0.72; in experiment [7], 0.158. For the same molecule, the composite z-score in experiment [8] is 0.478; in experiment [9] it was 0.618; in experiment [10] it was -0.202. Moreover, in experiment [2], the composite Z-score was -0.104 (inactive).

As to `C=CCC(OC(C)=O)[C@@H]1[C@@H](N(Cc2ccc(-c3cccc(C(F)(F)F)c3)o2)C(=O)Cc2ccc(F)cc2)c2cc(OCCCO)ccc2N1C(=O)c1ccc2ccccc2c1` (stereo not given in full), the composite z-score is -0.229 in [1]; -0.0813 in experiment [3]; -0.117 in [4]; -0.351 in experiment [5]; 0.0261 in [6]; -0.211 in experiment [7]. Besides, the values for the composite z-score in experiment [8], in experiment [9] and in experiment [10] were -0.749, -0.0715 and -1.35, respectively. Besides, the composite Z-score in experiment [2] was -0.0127 (inactive).

Take `CC(C)[Si](C#CCCCC#N)(O[C@H](c1ccccc1)c1cn([C@H](C)c2ccccc2)nn1)C(C)C`: the composite z-score in experiment [1] was 0.221; in experiment [3] it was 0.0357; in [4], -0.0405; in experiment [5] it was 0.506; in [6] it was 0.879; in [7] it was 0.0714. The figures for the composite z-score in [8], in experiment [9] and in experiment [10] were 1.24, 0.293 and 0.444, respectively. Also, in [2], the composite Z-score was -0.0102 (inactive).

As to `C=CCOC(=O)[C@@H]1[C@H]2C(=O)O[C@H](c3ccccc3)[C@H](c3ccccc3)N2[C@H](c2ccc(OCCOC(=O)[C@H]3C[C@H]4C(=O)NCC(=O)N4[C@H]3c3ccc(O)cc3)cc2)[C@@]12C(=O)Nc1ccc(I)cc12`, the composite z-score in experiment [1] was -1.07; in experiment [3] it was -0.0711; in experiment [4], -0.117; in [5] it was 0.323; in [6] it was 1.94; in experiment [7], -0.159. For the same molecule, the values for the composite z-score in experiment [8], in experiment [9] and in [10] were 1.29, 0.826 and 1.16, respectively. The composite Z-score in experiment [2] is 0.683 (inactive).

As to `C=C(COC)C(=O)CC[C@@H](OC(=O)c1cccnc1)c1cccc(OCCO)c1`, the composite z-score in [1] is 0.0464; in [3], 0.158; in experiment [4], -0.107; in [5], 0.75; in experiment [6], 0.148; in experiment [7] it was -0.292. Besides, the values for the composite z-score in [8], in [9] and in experiment [10] were 0.804, 0.423 and -0.095, respectively. The composite Z-score in experiment [2] is -0.239 (inactive).

On to `COCCOC(=O)N1C(=O)[C@@]2(c3cc(C#CCC(C(=O)OC)C(=O)OC)ccc31)[C@H](C(=O)N1CCc3cc(OC)c(OC)cc3C1)[C@H]1C(=O)O[C@H](c3ccccc3)[C@H](c3ccccc3)N1[C@@H]2c1ccc(O)cc1`, for which the composite z-score in experiment [1] is -0.129; in experiment [3], 0.23; in [4] it was -0.0715; in experiment [5], 0.213; in [6], 1.72; in [7], 0.617. For the same molecule, the composite z-score in [8] was 1.17; in experiment [9] it was 1.05; in [10], 0.919. For the same molecule, in experiment [2], the composite Z-score was 0.131 (inactive).

In the case of `COc1cc2c(cc1O)C(c1ccc(CN3CCCC3)cc1)N(Cc1ccc([N+](=O)[O-])o1)CC2` (stereo not given), the composite z-score in [1] was 0.847; in experiment [3], 0.0469; in experiment [4] it was -0.0959; in [5], 0.91; in experiment [6], 0.542; in experiment [7], 0.774. Further, the figures for the composite z-score in [8], in experiment [9] and in experiment [10] were -0.768, -0.881 and 0.387, respectively. In experiment [2], the composite Z-score is 0.27 (inactive).

With `C=CCOC(=O)[C@H]1[C@@H]2C(=O)O[C@@H](c3ccccc3)[C@@H](c3ccccc3)N2[C@@H](c2ccc(OCCOC(=O)[C@@H]3C[C@@H]4C(=O)N[C@@H](CC(C)C)C(=O)N4[C@@H]3c3ccc(O)cc3)cc2)[C@]12C(=O)Nc1ccc(I)cc12`, the composite z-score was 0.822 in experiment [1]; 0.0469 in [3]; -0.0486 in experiment [4]; 0.668 in experiment [5]; 2.52 in experiment [6]; 0.0414 in [7]. In addition, the results for the composite z-score in experiment [8], in experiment [9] and in experiment [10] were 1.3, 1.33 and 1.13, respectively. For the same molecule, in experiment [2], the composite Z-score was 1.65 (inactive).

`COC(=O)[C@@]1(Cc2ccc(F)cc2)[C@H]2c3cc(C(=O)N(C)C)n(CCO)c3C[C@H]2CN1C(=O)c1ccccc1`: the composite z-score in [1] is 1.13; in experiment [3], -0.0448; in [4] it was 0.0746; in [5], 0.861; in [6], 1.97; in experiment [7], 1.21. Moreover, the composite z-score was -0.206 in [8], -0.437 in [9] and -0.0249 in experiment [10]. Also, the composite Z-score in experiment [2] was -0.551 (inactive).

For `O=C1N(Cc2ccccc2)c2ccccc2[C@H]2OC(c3ccc(OCCCO)cc3)=N[C@@]12Cc1ccccc1`, the composite z-score in experiment [1] is -0.465; in experiment [3], 0.0271; in experiment [4] it was -0.131; in experiment [5] it was 0.606; in experiment [6], 2.42; in experiment [7], 1.1. The composite z-score stood at 1.3 in [8], 0.41 in [9] and 1.06 in experiment [10]. Also, the composite Z-score in experiment [2] was 1.19 (inactive).

With `CN(C)CCCC[C@@H]1NC(=O)[C@@H]2C[C@H](C(=O)NCCCCCCNC(=O)CS)[C@H](c3cccc(OCCO)c3)N2C1=O`, the composite z-score in experiment [1] was -0.361; in experiment [3], -0.213; in experiment [4], -0.0649; in [5], 0.48; in experiment [6] it was 0.95; in experiment [7] it was 0.312. The results for the composite z-score in experiment [8], in experiment [9] and in [10] were 0.555, 0.402 and 0.658, respectively. Moreover, in experiment [2], the composite Z-score is 0.303 (inactive).

As to `C=CCNC(=O)[C@H]1[C@@H]2C(=O)O[C@@H](c3ccccc3)[C@@H](c3ccccc3)N2[C@@H](c2ccc(O)cc2)[C@]12C(=O)Nc1ccc(C#CC3=CCCCC3)cc12`, the composite z-score in [1] is 0.135; in experiment [3] it was -0.119; in experiment [4], 0.23; in experiment [5] it was 0.416; in [6] it was 1.52; in experiment [7] it was 0.573. Besides, the results for the composite z-score in experiment [8], in experiment [9] and in experiment [10] were 1.11, 0.62 and 1.12, respectively. Further, the composite Z-score in experiment [2] was -0.121 (inactive).

For `C=CC[C@@]1(C(=O)O)N=C(c2ccc(OCCCO)cc2)O[C@@H]1c1ccccc1CN=[N+]=[N-]`, the composite z-score in experiment [1] is 0.557; in experiment [3] it was 0.0991; in experiment [4] it was -0.147; in experiment [5] it was 0.596; in experiment [6] it was 1.9; in [7] it was 0.0424. Further, the composite z-score in [8] is 0.826; in [9], 0.439; in [10] it was 1.05. For the same molecule, in experiment [2], the composite Z-score is -0.632 (inactive).

With `O=C1C2C=CC(C(O)c3ccc([N+](=O)[O-])cc3)N(Nc3ccccc3)C2C(=O)N1c1ccccc1` (stereo not given), the composite z-score was 0.822 in [1]; 0.261 in experiment [3]; -0.0591 in experiment [4]; 0.77 in [5]; 1.42 in experiment [6]; -0.163 in [7]. Further, the composite z-score in experiment [8] was 0.594; in experiment [9] it was -0.225; in experiment [10], 0.49. Besides, the composite Z-score in experiment [2] was -0.0589 (inactive).
